Assay outcomes (PubChem BioAssay)
This is a sample that favours compounds with a hit; in the whole collection about 19% have one here.
DT40 TDP1 no CPT – qHTS for Inhibitors of human tyrosyl-DNA phosphodiesterase 1 (TDP1): qHTS in cells in absence of CPT | DT40 Tdp1-/- hTDP1 cells, no CPT, ATP luminescence, 48 h | Potency, µM (doses to about 46.2 µM), without a hit: at the highest dose activity change, negative = growth inhibition, actives largely listed as inhibitors | 420,000 compounds, 15% hits | AID 686978, 2013; also: potency is read from the fitted curve at half-maximal effect; nearly all actives have a fitted effect of over 55% in size
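Chicken DT40 Tdp1-/- cells stably complemented with human TDP1 were seeded at 400 cells/well with DMSO in place of 20 nM camptothecin. After compound pinning, cells grew at least 48 hr at 37 °C; viability read by CellTiter-Glo luminescence.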
TDP1 cell CPT – growth inhibition of DT40 Tdp1-/-;hTDP1 cells with camptothecin (screen for TDP1 inhibitors) | AID 686979 | 420,000 compounds, 12% hits | chicken DT40 Tdp1-/-;hTDP1 cells + 20 nM CPT, ATP luminescence, 48 h | Potency, µM (series often up to 46.2 µM), for inactives: top-dose activity change, negative = growth inhibition, most hits filed as inhibitors; also: potency is read from the fitted curve at half-maximal effect; nearly all actives have a fitted effect of over 55% in size
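Chicken DT40 Tdp1-/- cells stably complemented with human TDP1 were seeded at 400 cells/well in medium containing 20 nM camptothecin, exposed to pin-transferred compounds, and grown at 37 °C for at least 48 hr. Viability was read as ATP luminescence.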
IL1B secr inh – inflammasome signaling inhibition, IL-1 beta readout; activity change, % at 57.5 µM; 360,000 compounds, 4.7% hits; THP-1 LPS/ATP IL-1B secretion, AlphaLISA, 16 h; hits give low values; in the data active = activity change below about -50%; inconclusive = mostly about -30% to -49%
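THP-1 cells pretreated 1 hr with compounds (up to 57.5 uM final), then stimulated with LPS (250 ng/mL final) plus ATP (1.25 mM final); secreted IL-1B measured by AlphaLISA after 16 hr, decreased signal indicating inhibition.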
HT1080 IDH1KD tx – kills HT-1080 cells with IDH1 knockdown. HT-1080 IDH1 knockdown viability, ATP luminescence, 48 h. Potency, µM (series often up to 46.1 µM), for inactives: top-dose activity, negative = toxicity, usual class: cytotoxic. 360,000 compounds, 2% hits;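 also: potency is read from the fitted curve at half-maximal effect; 0% = DMSO wells and -100% = cell-free medium wells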
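Cytotoxicity counter-line: IDH1KD HT-1080, 48 h, CellTiter-Glo. Curves classed by r2, magnitude and activity.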
HT1080NT lethal – kills 2HG-producing HT-1080-NT fibrosarcoma cells; HT-1080-NT fibrosarcoma viability, CellTiter-Glo ATP luminescence, 48 h; Potency, µM (highest dose often 46.1 µM), inactives show top-dose activity, negative = less viability, most hits filed as cytotoxic; 360,000 compounds, 1.6% hits; AID 686970;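 also: NT is the 2HG producing partner of a matched IDH1 knockdown line; potency is read from the fitted curve at half-maximal effect; 0% = DMSO-treated cells and -100% = media-only wells without cells; nearly all actives have a fitted effect of over 55% in size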
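Compounds were tested in concentration-response format on HT-1080-NT cells for 48 hours at 37 degrees C. Cell viability came from CellTiter-Glo luminescence; curves were classified by r2, response magnitude and activity.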
ELG1 repair inh – ELG1-dependent DNA repair inhibition; HEK293T ELG1-luciferase reporter, luminescence, 16 h; DNA damage induced by 5-fluorouridine; 330,000 compounds, 2.3% hits; Potency, µM (highest dose often 46.1 µM), without a hit: at the top dose activity change, negative = inhibition, actives largely listed as inhibitors; AID 504467; also: potency is read from the fitted curve at half-maximal effect; nearly all actives have a fitted effect of over 55% in size
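DMSO vehicle served as the neutral condition. Each well held 2,000 cells given 5-fluorouridine plus compound; after 16 hr at 37 °C/5% CO2, ONE-Glo was added and luciferase measured 30 min later.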
An asterisk follows results filed as active; ? = inconclusive; . = no result given; ! = a repeat was not active. Unless noted, calls follow the shape of the dose curve; as a rule, active = well fitted curve in the direction sought with a large enough effect; inconclusive = small, poorly fitted or top-dose-only effect, or another doubt; inactive = no such curve, though single readings can be large; an effect the other way counts as inactive or inconclusive. Unless noted, % is scaled to controls: 0 for no effect and ±100 for the full control effect.

SMILES	DT40 TDP1 no CPT	TDP1 cell CPT	IL1B secr inh	HT1080 IDH1KD tx	HT1080NT lethal	ELG1 repair inh
CCOc1ccc(CCNC(=O)COC(=O)c2cccnc2SC)cc1OCC	-8%	11%	8	0%	4%	-4%
COc1ccc(CN(C)C(=O)Cn2cnc3c(SC)nc(N)nc32)cc1OC	21µM*	15µM*	0	-7%	-2%	?
CCCCCn1c(C(Cc2ccccc2)NC(=O)COC)nc2ccccc21 (configuration not stated)	26µM*	18µM*	8	-10%	7%	10%
O=S1(=O)N[C@@H](CC2=CCCCC2)C2CCCCC2O1 (some centres not stated)	-46%	-6%	24	-6%	-4%	8%
Cn1c(=O)[nH]c(=O)c2c1nc(N1CCCCCC1)n2CCCSc1nc2ccccc2o1	29µM*	?	-16	11%	11%	23µM*
Cc1ccc(S(=O)(=O)N(CC(=O)Nc2c(C)cccc2C)c2cccc(Cl)c2)cc1	15µM*	?	.	.	.	.
CCOC(=O)c1c(C)[nH]c(C)c1S(=O)(=O)N1CCN(c2ccc(F)cc2)CC1	?	-14%	-7	-1%	4%	12%
COc1cc(/C=C/C(=O)Nc2cccc(S(=O)(=O)N3CCOCC3)c2)ccc1OCC#N	?	?	-54*	?	-3%	?
CCC(=O)N1CCc2cc(Br)cc(S(=O)(=O)N3CCN(c4ccc(C)cc4)C(C)C3)c21 (configuration not stated)	-6%	9%	.	.	.	.
CCc1[nH]nc2c1C1(CCN(C(=O)OCc3ccccc3)CC1)C(C#N)=C(N)O2	-29%	?	53	17%	25%	3%
COc1ccc(OC)c(NC(=O)CN(c2ccc(C(C)C)cc2)S(=O)(=O)c2c(C)noc2C)c1	?	?	10	?	?	8.2µM*
Cc1ccc(NC(=O)Cn2nnc(-c3ccccc3NC(=O)c3cccs3)n2)cc1	0.82µM*	0.65µM*	9	1.2µM*	1.2µM*	?
Cc1cc(C(=O)CSc2nnc(-c3ccco3)o2)c(C)n1CC1COc2ccccc2O1 (configuration not stated)	21µM*	16µM*	?	-2%	1%	?
COc1ccc(-c2cc3cc(-c4cc(OC)c(OC)c(OC)c4)ccc3o2)cc1	-23%	?	7	4%	0%	?
Cc1c(C(=O)Nc2ccc(F)c(F)c2)oc2ccc(S(=O)(=O)N(C)C3CCCCC3)cc12	15µM*	18µM*	.	.	.	.
COc1cccc(N2C(=O)CSC23C(=O)N(CC(=O)Nc2cccc(Cl)c2)c2ccccc23)c1 (configuration not stated)	?	18µM*	.	.	.	.
O=C1c2[nH]nc(-c3ccccc3)c2C(c2ccccc2)N1c1cccc(C(F)(F)F)c1 (configuration not stated)	16µM*	12µM*	.	.	.	.
Cc1ccc(NC(=O)CSCc2cnn(-c3ccccc3)c2-n2cccc2)c(C)c1	16µM*	?	.	.	.	.
CCCCc1c(-c2cccc(OC)c2)ncn1CCc1ccccc1OC	18µM*	15µM*	-96*	26µM*	21µM*	.
Cc1ccccc1Cn1cc(CCC(=O)NC(C)c2ccccc2)c2ccccc21 (configuration not stated)	23µM*	13µM*	.	.	.	.
COc1ccccc1C(=O)N(Cc1ccco1)Cc1ccccc1F	21µM*	?	.	.	.	.
COc1cc2cc(CCCOC(=O)c3cc(OC)c(OC)c(OC)c3)oc(=O)c2cc1OC	?	-18%	-5	18%	9%	?
COc1cccc(/C=N/NC(=O)CCc2n[nH]c(=O)[nH]c2=O)c1O	?	-2%	0	-2%	-7%	27%
COCCC(=O)NC1CCCc2c1cnn2-c1cccc(C)c1C (configuration not stated)	-22%	-19%	20	20%	7%	-17%
CCOC(=O)C1CCN(c2nc(-c3ccccc3)nc3c2oc2ccccc23)CC1	?	-19%	21	-17%	-9%	-20%
SMILES	DT40 TDP1 no CPT	TDP1 cell CPT	IL1B secr inh	HT1080 IDH1KD tx	HT1080NT lethal	ELG1 repair inh
COc1ccccc1NC(=O)C1=C(C)Nc2nnnn2C1c1ccccc1OC (configuration not stated)	-8%	6%	20	-2%	2%	-1%
CCOC1=C2CN(S(=O)(=O)c3ccc(C)cc3)[C@@H](c3ccc(CC)cc3)C[C@H]2[C@H]2C(=O)N(c3ccccc3)C(=O)[C@H]2C1	-12%	0%	12	8%	10%	.
NNc1nc(Nc2ccccc2)nc(Nc2ccccc2)n1	?	16µM*	-24	?	-28%	16µM*
CCN(CC)S(=O)(=O)c1ccc2c(c1)C(=NO)c1cc(S(=O)(=O)N(CC)CC)ccc1-2	2.3µM*	2.3µM*	-23	7.3µM*	18µM*	7.3µM*
CN1CC=C2C(C#N)=C(N)C(C#N)(C#N)[C@H](c3cccc(Cl)c3)C2C1 (some centres not stated)	23µM*	?	-3	-13%	-7%	3%
CCN(/C(N)=N/c1nc(C)cc(C)n1)c1ccccc1	16µM*	-30%	50	-13%	7%	9%
CCCc1nc2c(C)cc(Br)cn2c1Cc1ccc(C)cc1	?	?	23	-14%	-19%	.
CCc1ccccc1NC(=O)CN(c1ccc(OC)cc1OC)S(=O)(=O)c1ccccc1	?	21µM*	-9	-14%	0%	-2%
CN(C)c1ccc(C=C2SC(=S)NC2=O)cc1	?	0%	13	-1%	0%	.
COc1ccc(NC(=S)c2ccccc2)cc1	-22%	-8%	-82*	7%	3%	?
Cc1ccc(S(=O)(=O)c2c(C)cc(C)[nH]c2=O)c(C)c1	-21%	5%	-9	0%	13%	-3%
Cc1ccsc1CNC(=O)C1(C)CCN1C(=O)C(C)C (configuration not stated)	-5%	12%	15	20%	?	.
CN(C)c1cc2c3ccccc3n(C)c2cc1N	-19%	-22%	0	-20%	-14%	.
CCOC(=O)c1ccc(CN2Cc3ccccc3C2=O)cc1	-27%	-9%	11	-7%	-5%	-9%
CC1(C(=O)Nc2ccc3c(c2)OCCO3)CCN1Cc1ccc(-c2ccccn2)cc1 (configuration not stated)	?	?	-19	5%	3%	.
